Source: PubChem BioAssay
Activity calls are given as the source filed them.

Columns and labels:
[1] = binders of probe aFSTL3 on microarray, primary screen, stem cell growth factor project, biochemical, small-molecule microarray, fluorescence 635/667 (AID 1064); conditions: higher = more signal;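 also: measures binding of the biotinylated anti-FSTL3 antibody to printed compounds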
[2] = binders from COS7 lysate, DM2A8 probe, primary screen, torsin A project, cell lysate, small-molecule microarray, fluorescence 635/667 (AID 1065); conditions: higher = more signal, COS7 lysate expressing mutant human TOR1A
[3] = binders of probe aFGF2 on microarray, primary screen, stem cell growth factor project, biochemical, small-molecule microarray, fluorescence 635/667 (AID 1067); conditions: higher = more signal;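 also: measures binding of biotinylated aFGF2 protein to printed compounds on slides; z-score merges feature fluorescence and signal-to-noise across triplicate slides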
[4] = binders of probe aFGF10 on microarray, primary screen, stem cell growth factor project, biochemical, small-molecule microarray, fluorescence 635/667 (AID 1071); conditions: higher = more signal;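 also: score merges 667 nm spot intensity and signal to noise from triplicate slides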
[5] = molecular target: Neurogenic locus notch homolog protein 2 (Homo sapiens) (UniProt Q04721); assay: Notch2 binders on small-molecule microarrays, primary screen, biochemical, small-molecule microarray, 635 nm fluorescence, stem cell growth factors (AID 1073); conditions: Notch2 binding, higher = more signal
Neurogenic locus notch homolog protein 2 (Homo sapiens), sequence (Q04721 whole entry, looked up, canonical isoform): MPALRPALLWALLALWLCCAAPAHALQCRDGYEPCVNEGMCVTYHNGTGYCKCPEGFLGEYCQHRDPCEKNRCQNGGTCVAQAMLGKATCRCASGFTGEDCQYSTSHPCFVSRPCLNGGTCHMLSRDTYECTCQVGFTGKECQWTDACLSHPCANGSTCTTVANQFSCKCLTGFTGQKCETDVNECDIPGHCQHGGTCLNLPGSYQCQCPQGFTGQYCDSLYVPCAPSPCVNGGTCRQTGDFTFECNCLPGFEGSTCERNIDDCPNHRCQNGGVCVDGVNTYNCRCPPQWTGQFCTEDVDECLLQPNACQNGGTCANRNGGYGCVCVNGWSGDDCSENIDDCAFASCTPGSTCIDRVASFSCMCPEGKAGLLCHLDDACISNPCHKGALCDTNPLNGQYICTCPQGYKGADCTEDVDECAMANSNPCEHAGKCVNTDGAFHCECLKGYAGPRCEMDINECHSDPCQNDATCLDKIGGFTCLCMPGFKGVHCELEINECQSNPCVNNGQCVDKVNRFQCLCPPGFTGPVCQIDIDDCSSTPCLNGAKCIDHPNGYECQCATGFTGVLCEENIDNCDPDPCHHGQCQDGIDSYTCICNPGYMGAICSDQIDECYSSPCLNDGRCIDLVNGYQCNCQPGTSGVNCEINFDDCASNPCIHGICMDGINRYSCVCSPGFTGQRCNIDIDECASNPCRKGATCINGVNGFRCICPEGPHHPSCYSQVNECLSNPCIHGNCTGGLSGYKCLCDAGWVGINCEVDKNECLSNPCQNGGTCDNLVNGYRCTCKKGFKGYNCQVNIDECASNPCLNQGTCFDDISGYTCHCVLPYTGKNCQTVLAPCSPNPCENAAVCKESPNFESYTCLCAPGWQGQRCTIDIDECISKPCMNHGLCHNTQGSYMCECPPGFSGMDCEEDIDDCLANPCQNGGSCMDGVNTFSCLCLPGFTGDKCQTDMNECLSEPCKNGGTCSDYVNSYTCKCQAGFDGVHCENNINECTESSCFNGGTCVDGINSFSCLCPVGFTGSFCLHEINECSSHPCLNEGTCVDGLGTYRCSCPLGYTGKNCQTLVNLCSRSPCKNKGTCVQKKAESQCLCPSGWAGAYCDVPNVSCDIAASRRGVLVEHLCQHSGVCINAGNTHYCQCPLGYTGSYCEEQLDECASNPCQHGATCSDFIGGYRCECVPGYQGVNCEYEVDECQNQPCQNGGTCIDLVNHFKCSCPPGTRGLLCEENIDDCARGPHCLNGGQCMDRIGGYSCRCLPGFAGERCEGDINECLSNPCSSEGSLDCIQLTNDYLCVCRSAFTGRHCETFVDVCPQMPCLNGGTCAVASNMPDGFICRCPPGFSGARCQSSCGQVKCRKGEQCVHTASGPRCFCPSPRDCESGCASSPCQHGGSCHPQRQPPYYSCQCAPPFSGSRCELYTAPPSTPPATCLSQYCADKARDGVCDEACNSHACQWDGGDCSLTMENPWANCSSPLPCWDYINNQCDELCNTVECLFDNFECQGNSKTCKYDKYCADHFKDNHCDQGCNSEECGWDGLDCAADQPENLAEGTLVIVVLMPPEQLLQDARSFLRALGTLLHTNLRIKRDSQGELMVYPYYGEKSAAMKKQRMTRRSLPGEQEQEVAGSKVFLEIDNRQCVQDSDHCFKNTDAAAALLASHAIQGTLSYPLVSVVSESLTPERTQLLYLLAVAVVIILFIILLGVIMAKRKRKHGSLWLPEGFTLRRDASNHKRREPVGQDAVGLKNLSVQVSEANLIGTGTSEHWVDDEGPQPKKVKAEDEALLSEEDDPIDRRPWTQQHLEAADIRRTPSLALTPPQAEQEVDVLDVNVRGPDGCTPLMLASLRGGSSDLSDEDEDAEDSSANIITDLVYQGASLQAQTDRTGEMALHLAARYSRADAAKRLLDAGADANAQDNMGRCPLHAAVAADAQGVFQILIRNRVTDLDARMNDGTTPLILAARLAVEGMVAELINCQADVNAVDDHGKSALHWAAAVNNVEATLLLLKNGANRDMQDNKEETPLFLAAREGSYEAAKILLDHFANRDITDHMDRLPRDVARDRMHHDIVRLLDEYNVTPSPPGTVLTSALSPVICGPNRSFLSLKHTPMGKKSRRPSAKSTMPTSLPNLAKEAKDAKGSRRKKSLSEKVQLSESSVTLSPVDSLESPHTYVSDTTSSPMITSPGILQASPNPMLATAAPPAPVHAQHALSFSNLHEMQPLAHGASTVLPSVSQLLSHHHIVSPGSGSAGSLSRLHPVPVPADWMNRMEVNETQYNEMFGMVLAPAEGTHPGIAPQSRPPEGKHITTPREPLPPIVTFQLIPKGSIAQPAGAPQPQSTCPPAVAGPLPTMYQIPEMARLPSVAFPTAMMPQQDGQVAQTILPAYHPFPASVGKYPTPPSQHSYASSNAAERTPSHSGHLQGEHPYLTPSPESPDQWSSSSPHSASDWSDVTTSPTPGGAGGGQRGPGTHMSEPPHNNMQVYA

[6] = molecular target: Pro-neuregulin-1, membrane-bound isoform (Homo sapiens) (UniProt Q02297); assay: NRG1 binders on small-molecule microarrays, primary screen, psychiatric disease protein project, biochemical, small-molecule microarray, fluorescence 635/667 (AID 1075); conditions: NRG1 binding, 635 nm fluorescence, higher = more signal;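 also: score combines 667 nm spot fluorescence with signal to noise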
Pro-neuregulin-1, membrane-bound isoform (Homo sapiens), sequence (Q02297 whole entry, looked up, the tested form may be a part, canonical isoform): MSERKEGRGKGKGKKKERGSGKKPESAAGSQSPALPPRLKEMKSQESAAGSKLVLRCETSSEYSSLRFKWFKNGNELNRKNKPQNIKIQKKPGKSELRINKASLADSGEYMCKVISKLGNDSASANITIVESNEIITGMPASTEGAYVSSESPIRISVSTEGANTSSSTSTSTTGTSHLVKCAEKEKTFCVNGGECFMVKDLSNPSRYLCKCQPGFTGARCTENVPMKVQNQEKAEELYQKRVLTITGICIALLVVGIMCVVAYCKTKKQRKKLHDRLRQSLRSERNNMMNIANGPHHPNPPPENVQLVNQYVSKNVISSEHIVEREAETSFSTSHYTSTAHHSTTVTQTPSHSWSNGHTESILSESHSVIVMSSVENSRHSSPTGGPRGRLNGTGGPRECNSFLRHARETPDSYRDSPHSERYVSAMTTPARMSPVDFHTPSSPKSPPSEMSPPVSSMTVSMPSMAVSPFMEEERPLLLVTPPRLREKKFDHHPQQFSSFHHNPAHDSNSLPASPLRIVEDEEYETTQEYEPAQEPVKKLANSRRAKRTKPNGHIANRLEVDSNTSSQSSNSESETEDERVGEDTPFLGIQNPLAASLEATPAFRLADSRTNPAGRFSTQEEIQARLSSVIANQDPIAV

[7] = tested on: Neuregulin-1 EGF-like domain; assay: binders of neuregulin-1 EGF-like domain, primary screen, biochemical, small-molecule microarray, 635 nm fluorescence (AID 1081); conditions: small-molecule microarray binding, higher = more signal;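 also: binding of the protein to compounds printed on small-molecule microarray slides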
[8] = FRG1 promoter luciferase signal modulators, primary screen, FRG1 inhibition for FSHD, cell-based, C2C12 myotubes, firefly/Renilla luciferase, luminescence (AID 1084); conditions: higher = more signal, called active from +8 up or from −8 down
[9] = binders of probe aFST on microarray, primary screen, stem cell growth factor project, biochemical, small-molecule microarray, fluorescence 635/667 (AID 1086); conditions: higher = more signal;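 also: score merges 667 nm fluorescence with signal-to-noise of each printed compound spot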
[10] = binders of probe aHhip on microarray, primary screen, stem cell growth factor project, biochemical, small-molecule microarray, fluorescence 635/667 (AID 1087); conditions: higher = more signal;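 also: score merges spot fluorescence at 667nm with spot signal to noise ratio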

Compound	composite z-score [1]	composite z-score [2]	composite z-score [3]	composite z-score [4]	composite z-score [5]	composite z-score [6]	composite z-score [7]	z-score [8]	composite z-score [9]	composite z-score [10]
O=C1CCCC(C2=CCCCC2=O)C1 (stereo not given)	-0.31	0.213	-0.0895	0.0787	0.312	-0.3	0.165	0.222 (inactive)	0.0915	0.157
CO[C@H]1COC(=O)[C@@H](C)COC(=O)[C@H](COCc2ccccc2)NC(=O)CC=C[C@H]1C	-0.325	1.45	-0.156	-0.607	-1.58	-1.19	-1.43	-0.335 (inactive)	0.1	-0.0672
COC(=O)CC=C[C@@H](C)[C@@H]1C=C[C@H](O)[C@@H](CO)O1	-0.202	0.124	-0.106	0.376	0.432	-0.196	-0.0778	-0.163 (inactive)	0.225	-0.176
CCOC(=O)[C@H](Cc1ccccc1)NC(=O)CCC1CC(OC(=O)NCCc2ccc(F)cc2)CC2(CCCC(COC(=O)NCC3CCCCC3)O2)O1 (stereo not given in full)	-0.509	0.574	-0.0425	0.582	1.42	0.513	1.1	-0.692 (inactive)	0.676	-0.302
COc1ccc(O[C@H]2C=C[C@@H](c3ccccc3)O[C@@H]2CON=C(C)CCN2CCc3nc(-c4ccccc4)c(-c4ccccc4)cc3C2)cc1	-0.311	0.183	-0.0909	-0.631	-0.167	0.617	-0.0088	0.282 (inactive)	0.371	0.136
COC(=O)[C@@H]1CC[C@H](C)[C@@H](c2ccc(C)cc2)N1C(=O)c1ccc(C=NO[C@@H](C)c2cn([C@H](CO)Cc3ccccc3)nn2)cc1	-0.612	-0.0378	-0.0943	0.496	1.11	0.327	0.477	-3.25 (inactive)	0.517	0.25
CON=C1[C@H]2CCn3c(=O)n(-c4ccccc4)c(=O)n3[C@H]2[C@H](O)[C@@H]2O[C@H]12	-0.39	0.135	-0.0533	0.383	0.41	0.0959	0.561	-1.17 (inactive)	0.17	-0.199
CCOC(=O)NN=C1C[C@@H](O)[C@@H](O)[C@@H]2[C@@H]3C(=O)N(c4cccc(Oc5ccccc5)c4)C(=O)[C@@H]3CC[C@H]12	-0.441	0.192	-0.187	0.221	0.615	0.855	0.234	-0.0124 (inactive)	0.0755	-0.0645
COC(=O)[C@H](C)NC(=O)CCC1CC(OC(=O)NCc2cccc3ccccc23)CC2(CCCC(COC(=O)NCC(c3ccccc3)c3ccccc3)O2)O1 (stereo not given in full)	-0.766	0.233	-0.0092	0.532	1.23	0.917	0.801	2.44 (inactive)	0.157	-0.134
O=C1C2=CC[C@H]3C(=O)N(c4cccc(Oc5ccccc5)c4)C(=O)[C@H]3[C@H]2[C@H](O)[C@@H]2O[C@H]12	-0.476	0.337	-0.14	0.258	-0.139	0.0597	0.129	-0.492 (inactive)	0.373	-0.184
Cc1ccc(S(=O)(=O)N[C@H]2COC(=O)CC=C[C@@H](C)COC(=O)CC=C[C@@H]2C)cc1	-0.537	0.604	-0.135	0.0963	-0.094	-0.326	-0.0175	0.999 (inactive)	-0.135	-0.466
C#CCCCON=C1C[C@@H](O)[C@@H](O)[C@@H]2[C@@H]3C(=O)N(c4ccc(F)cc4F)C(=O)[C@@H]3CC[C@@H]12	-0.398	1.69	-0.138	0.103	0.329	0.0095	-0.114	-0.236 (inactive)	0.0638	0.235
